40 molecules from ChEMBL document CHEMBL1157539, “Thousands of chemical starting points for antimalarial lead identification” (Nature, 2010) can be followed below.

Values joined by “and” are separate entries in the source; they are usually repeats but may differ in a detail not shown here. Identical values can stand only once.

The first test deals with Plasmodium falciparum. In words: GSK_TCMDC: Inhibition of Plasmodium falciparum 3D7 in whole red blood cells, using parasite LDH activity as an index of growth. Test compounds present at 2uM. Format: functional.
On to `CCC(C(C)C)n1ccc2c3c(N)nc(N)nc3ccc21` (stereo not given), for which the Inhibition is 95%.

With `Cc1ccc2ccncc2c1N`, the Inhibition is recorded as 96%.

Turning to `Cl.Oc1ccc2c(CNC3CCCCC3)c(O)ccc2c1CNC1CCCCC1`, the Inhibition is 100%.

Consider `Cc1nc2nc(N)nc(N)c2c(C)c1Cc1ccc(N)cc1.Cl`, for which the Inhibition is recorded as 97%.

On to `CN(Cc1cnc2nc(N)nc(N)c2n1)c1ccc(C(=O)N[C@H](CCC(=O)OC(C)(C)C)C(=O)N[C@@H](CCC(=O)OC(C)(C)C)C(=O)OC(C)(C)C)cc1`, for which the Inhibition is 85%.

Take `COc1ccc2c(O)c(Br)c(C)nc2c1`: the Inhibition is reported as 89%.

For `COc1cc(Cc2cnc(N)nc2N)cc(OCCCC(=O)O)c1OC`, the Inhibition is listed as 84%.

Take `CCCOc1ccc(CNCCCCCCNCc2ccc(OCCC)c3ccccc23)c2ccccc12.CS(=O)(=O)O`: the Inhibition stood at 100%.

`Cl.Nc1nc(N)c2c(ccc3nn(Cc4ccccc4)cc32)n1` came in with an Inhibition of 97%.

`CCN(CC)CCCN(CCCN(CC)CC)c1cc(C)nc(Nc2ccc(Br)cc2)n1.Cl` displayed an Inhibition of 100%.

In the case of `Cc1[nH]c(C)c(-c2ccc(Oc3ccccc3)cc2)c(=O)c1Br`, the Inhibition was 96%.

Take `CCc1cccc(-c2cc(N)n(C)c3nc(N)nc(=O)c2-3)c1`: the Inhibition stood at 85%.

Take `CCCc1cc(Cc2cnc(N)nc2N)c2cccnc2c1OC`: the Inhibition is on record as 98%.

Consider `Cc1cccc(Cn2ccc3c4c(N)nc(N)nc4ccc32)c1`, for which the Inhibition is 95%.

In turn, `Cl.Nc1ccncc1C(=O)NCCCCN1CCN(c2nsc3ccccc23)CC1` yielded an Inhibition of 100%.

In the case of `COc1cc(Cc2cnc(N)nc2N)cc(OCCCC#N)c1OC`, the Inhibition is listed as 86%.

With `Nc1nc(N)c2cc(Cc3ccccc3Cl)cnc2n1`, the Inhibition came out at 93%.

The molecule `Cl.Oc1cc2ccccc2cc1CNC1CCCCC1` yielded an Inhibition of 98%.

Consider `Cc1nc(C)c(-c2ccc(Oc3ccc(Cl)c(Cl)c3)cc2)c(O)c1Br`, for which the Inhibition worked out at 97%.

The molecule `CCCCN(CCCC)Cc1cc(N(C)c2ccc([N+](=O)[O-])cn2)ccc1O.O=C(O)C(=O)O` had an Inhibition of 98%.

Regarding `CC(C)c1ccc2c(c1)C(=O)c1ccc(C(=O)O)cc1S2(=O)=O`, the Inhibition was 93%.

Turning to `CCCCc1cc(Cc2cnc(N)nc2N)cc(OC)c1OC.Cl`, the Inhibition worked out at 86%.

The molecule `Cc1nc(C)c(-c2ccc(Cl)cc2)c(O)c1I` showed an Inhibition of 93%.

With `CC(C)(C)c1ccc(-c2nnc(N)nc2N)cc1`, the Inhibition was determined as 92%.

Turning to `COc1ccc2c(OC)cccc2c1CNCCCCCCNCc1c(OC)ccc2c(OC)cccc12.CS(=O)(=O)O`, the Inhibition worked out at 92%.

Consider `Nc1ncc(-c2ccc(F)c(Cl)c2)c(N)n1`, for which the Inhibition turned out to be 83%.

`COCCOCCOCCn1ccc2c3c(N)nc(N)nc3ccc21` showed an Inhibition of 97%.

Molecule `CC(=NNC(S)=NCc1ccco1)c1ccccn1` had an Inhibition of 99%.

In turn, `CCCCN(CCCC)CCCN(CCCN(CCCC)CCCC)c1cc(C)nc(Nc2ccc(Cl)cc2)n1.O=C(O)C(=O)O` had an Inhibition of 100%.

On to `Cl.O[C@@H](c1cc(C(F)(F)F)nc2c(C(F)(F)F)cccc12)[C@H]1CCCCN1`, for which the Inhibition is 96% and 99%.

With `Cc1nc(C)c(-c2ccc(Oc3ccc(Cl)cc3)cc2)c(O)c1I`, the Inhibition stood at 88%.

`CCN(CC)CCNc1cc(C)nc(NC(=N)Nc2ccc(Cl)cc2)n1.Cl`: the Inhibition was 100%.

Molecule `Cc1nc(C)c(-c2ccc(Oc3cc(Cl)cc(Cl)c3)cc2)c(O)c1Cl` yielded an Inhibition of 96%.

In the case of `CCc1ccc(Cc2cnc3nc(N)nc(N)c3c2C)cc1`, the Inhibition is recorded as 97%.

For the molecule `CCNC(=O)CCc1cccc(Br)c1`, the Inhibition is given as 89%.

For `CCc1nc(N)nc(N)c1-c1ccc2c(c1)CCCC2`, the Inhibition was found to be 95%.

On to `O=C(Nc1cccc(-c2cccc(-c3nc4ccccc4[nH]3)c2)c1)NC1CC1c1ccccc1` (stereo not given), for which the Inhibition was 90% and 87%.

For `CC(C)(C)c1ccc(-c2nc3c(ccc4nc(N)nc(N)c43)[nH]2)cc1.Cl`, the Inhibition turned out to be 100%.

For the molecule `Nc1ncc(-c2ccc(S(=O)(=O)Nc3ccc(C(=O)N[C@@H](CCC(=O)O)C(=O)O)cc3)cc2)c(=O)[nH]1`, the Inhibition was determined as 99%.

Regarding `CC(=O)Oc1c(Br)c(C)nc(C)c1-c1ccc(Oc2ccc(OC(F)(F)F)cc2)cc1`, the Inhibition is reported as 98%.

The test system of another test is Plasmodium falciparum. In words: GSK_TCMDC: Inhibition of Plasmodium falciparum Dd2 in whole red blood cells, using parasite LDH activity as an index of growth. Test compounds present at 2uM. Format: functional.
The molecule `CCC(C(C)C)n1ccc2c3c(N)nc(N)nc3ccc21` (stereo not given) gave an Inhibition of 95%.

`Cc1ccc2ccncc2c1N`: the Inhibition was found to be 4%.

`Cl.Oc1ccc2c(CNC3CCCCC3)c(O)ccc2c1CNC1CCCCC1` came in with an Inhibition of 100%.

The molecule `Cc1nc2nc(N)nc(N)c2c(C)c1Cc1ccc(N)cc1.Cl` displayed an Inhibition of 0%.

For the molecule `CN(Cc1cnc2nc(N)nc(N)c2n1)c1ccc(C(=O)N[C@H](CCC(=O)OC(C)(C)C)C(=O)N[C@@H](CCC(=O)OC(C)(C)C)C(=O)OC(C)(C)C)cc1`, the Inhibition is on record as 1%.

With `COc1ccc2c(O)c(Br)c(C)nc2c1`, the Inhibition is reported as 74%.

Regarding `COc1cc(Cc2cnc(N)nc2N)cc(OCCCC(=O)O)c1OC`, the Inhibition was found to be 0%.

Molecule `CCCOc1ccc(CNCCCCCCNCc2ccc(OCCC)c3ccccc23)c2ccccc12.CS(=O)(=O)O` had an Inhibition of 96%.

Turning to `Cl.Nc1nc(N)c2c(ccc3nn(Cc4ccccc4)cc32)n1`, the Inhibition was 88%.

Regarding `CCN(CC)CCCN(CCCN(CC)CC)c1cc(C)nc(Nc2ccc(Br)cc2)n1.Cl`, the Inhibition came to 40%.

Consider `Cc1[nH]c(C)c(-c2ccc(Oc3ccccc3)cc2)c(=O)c1Br`, for which the Inhibition is 97%.

In the case of `CCc1cccc(-c2cc(N)n(C)c3nc(N)nc(=O)c2-3)c1`, the Inhibition worked out at 28%.

Molecule `CCCc1cc(Cc2cnc(N)nc2N)c2cccnc2c1OC` gave an Inhibition of 3%.

The molecule `Cc1cccc(Cn2ccc3c4c(N)nc(N)nc4ccc32)c1` came in with an Inhibition of 98%.

The molecule `Cl.Nc1ccncc1C(=O)NCCCCN1CCN(c2nsc3ccccc23)CC1` showed an Inhibition of 9%.

Regarding `COc1cc(Cc2cnc(N)nc2N)cc(OCCCC#N)c1OC`, the Inhibition is reported as 0%.

`Nc1nc(N)c2cc(Cc3ccccc3Cl)cnc2n1` gave an Inhibition of 0%.

The molecule `Cl.Oc1cc2ccccc2cc1CNC1CCCCC1` showed an Inhibition of 89%.

`Cc1nc(C)c(-c2ccc(Oc3ccc(Cl)c(Cl)c3)cc2)c(O)c1Br` gave an Inhibition of 96%.

For the molecule `CCCCN(CCCC)Cc1cc(N(C)c2ccc([N+](=O)[O-])cn2)ccc1O.O=C(O)C(=O)O`, the Inhibition is 98%.

Molecule `CC(C)c1ccc2c(c1)C(=O)c1ccc(C(=O)O)cc1S2(=O)=O` had an Inhibition of 83%.

For the molecule `CCCCc1cc(Cc2cnc(N)nc2N)cc(OC)c1OC.Cl`, the Inhibition stood at 0%.

`Cc1nc(C)c(-c2ccc(Cl)cc2)c(O)c1I` displayed an Inhibition of 96%.

For `CC(C)(C)c1ccc(-c2nnc(N)nc2N)cc1`, the Inhibition is listed as 0%.

In turn, `COc1ccc2c(OC)cccc2c1CNCCCCCCNCc1c(OC)ccc2c(OC)cccc12.CS(=O)(=O)O` showed an Inhibition of 28%.

As to `Nc1ncc(-c2ccc(F)c(Cl)c2)c(N)n1`, the Inhibition is listed as 0%.

Molecule `COCCOCCOCCn1ccc2c3c(N)nc(N)nc3ccc21` registered an Inhibition of 0%.

Take `CC(=NNC(S)=NCc1ccco1)c1ccccn1`: the Inhibition stood at 100%.

As for `CCCCN(CCCC)CCCN(CCCN(CCCC)CCCC)c1cc(C)nc(Nc2ccc(Cl)cc2)n1.O=C(O)C(=O)O`, the Inhibition is listed as 99%.

`Cl.O[C@@H](c1cc(C(F)(F)F)nc2c(C(F)(F)F)cccc12)[C@H]1CCCCN1` showed an Inhibition of 99%.

Molecule `Cc1nc(C)c(-c2ccc(Oc3ccc(Cl)cc3)cc2)c(O)c1I` had an Inhibition of 49%.

For `CCN(CC)CCNc1cc(C)nc(NC(=N)Nc2ccc(Cl)cc2)n1.Cl`, the Inhibition is given as 0%.

Molecule `Cc1nc(C)c(-c2ccc(Oc3cc(Cl)cc(Cl)c3)cc2)c(O)c1Cl` displayed an Inhibition of 96%.

Consider `CCc1ccc(Cc2cnc3nc(N)nc(N)c3c2C)cc1`, for which the Inhibition was determined as 0%.

Regarding `CCNC(=O)CCc1cccc(Br)c1`, the Inhibition came out at 54%.

`CCc1nc(N)nc(N)c1-c1ccc2c(c1)CCCC2`: the Inhibition stood at 0%.

For the molecule `O=C(Nc1cccc(-c2cccc(-c3nc4ccccc4[nH]3)c2)c1)NC1CC1c1ccccc1` (stereo not given), the Inhibition was 22% and 27%.

In the case of `CC(C)(C)c1ccc(-c2nc3c(ccc4nc(N)nc(N)c43)[nH]2)cc1.Cl`, the Inhibition amounted to 100%.

In the case of `Nc1ncc(-c2ccc(S(=O)(=O)Nc3ccc(C(=O)N[C@@H](CCC(=O)O)C(=O)O)cc3)cc2)c(=O)[nH]1`, the Inhibition was determined as 0%.

`CC(=O)Oc1c(Br)c(C)nc(C)c1-c1ccc(Oc2ccc(OC(F)(F)F)cc2)cc1` showed an Inhibition of 97%.

As a reminder, the Inhibition is how much of the control response was suppressed. The low end stands for a weak effect, the high end for a strong effect.
